Source: PubChem BioAssay
Hits are enriched below; roughly 4.6% of the tested compounds scored in any of these assays.
tim10-1 inh: growth inhibitors of tim10-1 mutant yeast; S. cerevisiae tim10-1 ts strain growth, BacTiter-Glo, 24 h; inhibition, % at 20 µM; hit rate 2.2% among 330,000; AID 463190;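 active = inhibition of at least 40%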;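 also: mutant grown at 25 °C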
V-ATPase pH: yeast V-ATPase proton transport regulation by pHLuorin. response, % at 10 µM. AID 504577. hit rate 0.37% among 350,000. S. cerevisiae, pHLuorin cytosolic pH fluorescence; in the data active = response mostly above about 7.3%, no sharp cut-off; inactive = mostly below about 5.4%; also: actives read high
SKKanGAS inh: SKKanGAS growth inhibition; S. pyogenes SKKanGAS, kanamycin growth, BacTiter-Glo, 6 h; inhibition, % at 7.5 µM; hit rate 1.3% among 300,000; AID 1662;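 active = mean replicate score, as percent of positive control median, at least 50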;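 also: strain carries kanamycin resistance gene driven by streptokinase promoter and grows in 40 µg/ml kanamycin; loss of luminescence reflects streptokinase promoter inhibition or plain growth inhibition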
tim23-1 inh: growth inhibitors of tim23-1 mutant yeast. inhibition, % at 20 µM. hit rate 1.3% among 330,000. S. cerevisiae tim23-1 growth, BacTiter-Glo luminescence, 24 h. AID 463212;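 active = growth inhibition of the mutant yeast at or above 50%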;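 also: temperature-sensitive mutant grown at 25 °C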
PfHsp90 yeast 2: reduces growth (ATP signal) of yeast expressing P. falciparum Hsp90 | inhibition, % at 9.4 µM | AID 504621 | S. cerevisiae expressing PfHsp90, BacTiter-Glo ATP, 48 h; yeast lacking PDR1 and PDR3 efflux regulators | hit rate 0.32% among 310,000;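 active = every replicate shows inhibition above about 80%, whatever the replicate mean, limit read from the data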
TIM10 inh: TIM10 yeast growth inhibition. S. cerevisiae TIM10 strain growth, BacTiter-Glo luminescence, 24 h. inhibition, % at 10 µM. hit rate 1.4% among 330,000;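 active = inhibition of 40% or more at the single tested concentration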;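 also: wild-type TIM10 isogenic control strain grown at permissive 25 °C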
Of the large screens only hits and unclear results are named; the others gave an inactive call.

CCOC(=O)c1c(C)[nH]c(C(=O)N/N=C/c2cc([N+](=O)[O-])ccc2O)c1C	SKKanGAS inh 80
COc1cccc(NC(=O)Nc2nc(SC(C)(C)C)ns2)c1	SKKanGAS inh 55
Cc1cc(NC(=O)CN2C(=O)c3ccccc3C2=O)no1	SKKanGAS inh 50
COc1ccc(S(=O)(=O)N[C@@H](C)C(=O)OCC(=O)Nc2cc3oc4ccccc4c3cc2OC)cc1	SKKanGAS inh 80
O=[N+]([O-])c1cc(S(=O)(=O)Nc2ccccc2)ccc1N1CCN(c2ccccc2)CC1	SKKanGAS inh 50
O=C(Nc1c(F)cccc1F)C(c1ccccc1)c1ccccc1	none (no result: PfHsp90 yeast 2)
O=C(c1ccccn1)C1CCCN(Cc2cn[nH]c2-c2cc3ccccc3o2)C1 (stereo not drawn)	V-ATPase pH 16
CC(=O)Nc1ccc(NC(=O)COC(=O)[C@@H]2CCCN2C(=O)c2cccs2)cc1	none (no result: SKKanGAS inh)
Cc1cc2nc(/N=C(\N)NC(=O)C(C)C)nc(C)c2cc1C	SKKanGAS inh 53
COc1ccccc1N=Nc1ccc(O)c2ncccc12	SKKanGAS inh 94.5, PfHsp90 yeast 2 98.8
CCCSc1nsc(NC(=O)C(c2ccccc2)c2ccccc2)n1	SKKanGAS inh 99.7
CCCCC(=O)NC(c1ccccc1OC)c1ccc2cccnc2c1O (stereo not drawn)	PfHsp90 yeast 2 106
O=C(C=Cc1cccnc1)c1ccccc1	none (no result: tim10-1 inh, SKKanGAS inh, tim23-1 inh, TIM10 inh)
Cc1cc(C(F)(F)F)c2c(n1)sc1c(O)cc(=O)[nH]c12	SKKanGAS inh 50
COC(=O)c1cn(NC(=O)Cc2ccccc2OC)c(=O)c2ccccc12	none
COc1ccc(-c2cc(C(=O)NNC(=S)NC(=O)c3c(-c4ccccc4)noc3C)[nH]n2)cc1	SKKanGAS inh 93
O=[N+]([O-])c1cc(S(=O)(=O)C(F)(F)F)ccc1N1CCN(c2ccccc2)CC1	none
Cc1cccc(NS(=O)(=O)c2cccc(C(=O)NCCCN3CCOCC3)c2)c1	none
O=c1c2ccccc2nc(COc2ccccc2)n1/N=C/c1cc([N+](=O)[O-])ccc1O	SKKanGAS inh 76
O=C(COC(=O)c1ccccc1[N+](=O)[O-])Nc1nnc(-c2ccccc2)o1	none (no result: PfHsp90 yeast 2)
O=S(=O)(NCc1ccccc1)c1ccc(-c2cnc(C3CC3)o2)cc1	none
O=C(COC(=O)c1c[nH]c2ccccc12)NC1CCCCC1	none (no result: SKKanGAS inh)
C=CCn1c(COc2ccccc2)nnc1SC(C)C(=O)N/N=C/c1cc(Cl)ccc1O (stereo not drawn)	SKKanGAS inh 105
O=C(Nc1cccc(-c2cccc(F)c2)c1)C1CCN(Cc2ccc(CO)o2)CC1	none
O=C(N/N=C/c1ccc([N+](=O)[O-])o1)c1ccc(NS(=O)(=O)c2cccs2)cc1	SKKanGAS inh 72.5
O=C(O)c1ccc(N/N=C/c2ccc(OC(=O)c3ccccc3Cl)cc2)cc1	SKKanGAS inh 63.4
COc1ccc(N2C(=NC(=O)C(C)Oc3ccccc3)SC3CS(=O)(=O)CC32)cc1 (stereo not drawn)	none
CCC(=O)Nc1cc(=O)[nH]c2nc(-c3ccc(Cl)cc3)nn12	none
CC1=CC(C)(C(Cl)(Cl)Cl)C(C)=CC1=NO (stereo not drawn)	none (no result: tim10-1 inh, SKKanGAS inh, tim23-1 inh, PfHsp90 yeast 2, TIM10 inh)
CCN1CC(CN(C)Cc2cn(-c3ccc(C)cc3)nc2-c2cccc(C)c2)CC1=O (stereo not drawn)	none
O=C(N/N=C(\c1ccccc1)c1ccccn1)c1ccccc1Cl	SKKanGAS inh 66 (no result: PfHsp90 yeast 2)
Cc1ccccc1OCC(=O)Nc1ccccc1N1CCCCC1	SKKanGAS inh 57.3
CC(=O)c1cccc(OC(=O)c2ccc3c(=O)n4c(nc3c2)CCC4)c1	SKKanGAS inh 53.6
Cc1cccc(C(=O)/C=C2/c3ccccc3CC(C)(C)N2C)c1	none
COc1cccc(CN2C(=O)CCC2(C)C(=O)NCCc2ccc(OC)c(OC)c2)c1 (stereo not drawn)	none
CC(C)CN(C(=O)COc1ccc(-c2nnco2)cc1)C1CCS(=O)(=O)C1 (stereo not drawn)	SKKanGAS inh 61
Cc1ccc(S(=O)(=O)Nc2ccccc2F)cc1C(=O)NCc1ccco1	none (no result: SKKanGAS inh)
CCC(=O)Nc1ccc2ccccc2c1	none
CC12CCC(O)CC1=CCC1C2CCC2(C)C3=NN=CC3CC12 (stereo not drawn)	none (no result: tim10-1 inh, SKKanGAS inh, tim23-1 inh, TIM10 inh)
COc1ccc(C(=O)N/N=C/c2c[nH]c3ccccc23)cc1	none
